# Bioassay records from PubChem.
# SKN-1 block – C. elegans SKN-1 inhibition. C. elegans VP596 Pgst-4::GFP/RFP ratio, acrylamide-induced, 24 h. inhibition, % at 21.8 µM. hit rate 0.49% among 360,000;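 active = interference check ratio from 0.5 to 1.5 plus GFP to RFP signal ratio inhibition reaching or exceeding a fixed threshold, cut at about 30% in these data, passing the limit was not always enough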
# NadD inh – NadD (S. aureus) enzyme inhibition | inhibition, % at 20 µM | hit rate 0.78% among 360,000 | purified NadD enzyme, colorimetric absorbance read-out; in the data active = inhibition above about 26%
# SMARCA2 activ – increases SMARCA2 function in MMTV reporter cells; MG213 cells, MMTV-luciferase reporter, dexamethasone, overnight; activation, % at 9.1 µM; hit rate 1% among 370,000; in the data active = activation above about 7.8%;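 note: 0% = vehicle wells and 100% = reference activator wells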
# Vif imaging – blocks HIV Vif function; HEK293T cells, Vif self-association by quenched fluorescence, imaging, 24 h; inhibition, % at 7.49 µM; hit rate 0.35% among 340,000; AID 602346; in the data active = inhibition above about 50%, passing the limit was not always enough
# GRIN3A LBD mod – NR3A (human) ligand-binding domain modulation; Tm shift relative to glycine control, % at 25 µM; hit rate 2.5% among 340,000; AID 1259313; NR3A LBD differential scanning fluorimetry, Tm shift; 0% = protein alone, 100% = glycine-bound protein;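 active = melting temperature shift of at least 10% of the positive control shift, at one fixed dose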
# esBAF inh – SWI/SNF esBAF complex inhibition | mouse ES cells, Bmi1-luciferase knock-in reporter, 24 h; 100% = twice the neutral-well signal | reporter increase, % at 12.5 µM | hit rate 2% among 350,000; in the data active = activation above about 40%;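 note: 0% = median of the plate's neutral control wells and 100% = double that signal; a rise in the Bmi1 reporter signal indicates esBAF inhibition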
# Active calls of the source: *; . = not tested or not shown. A selection: hits, their analogues and other compounds. The true share with any hit is near 5.2%.
SMILES,SKN-1 block,NadD inh,SMARCA2 activ,Vif imaging,GRIN3A LBD mod,esBAF inh
O=C(N/N=C/c1ccc(O)cc1O)c1ccc(CN2C(=O)c3cccc4cccc2c34)cc1,-8,44*,-5,-2,20*,.
O=C(CSc1nc(O)c(C2CCCCC2)c(=O)[nH]1)NCC1CCCO1 (centres undefined),31*,-5,-1,23,1,3
C[C@@H](NC(=O)C[C@H]1C=C[C@@H](NS(=O)(=O)c2cccc(F)c2)[C@H](CO)O1)c1ccccc1,.,.,.,.,.,1
CC(C)(C)c1cc(C(=S)N2CCN(CCO)CC2)cc(C(C)(C)C)c1O,0,-5,-1,-1,11*,-2
C[C@H]1CN([C@@H](C)CO)C(=O)c2cc(Br)cnc2O[C@@H]1CN(C)C(=O)C1CCCCC1,.,.,.,.,.,6
CCc1ccc(C2NC(=S)NC3=C2C(=O)CC(C)(C)C3)cc1 (centres undefined),1,1,-3,0,21*,.
COc1ccc(S(=O)(=O)Nc2ccc3c(c2)CC(=O)N([C@H](C)CO)C[C@H](C)[C@@H](CN(C)Cc2ccccc2)O3)cc1,.,.,.,.,.,1
C[C@H](CO)N1C[C@H](C)[C@@H](CN(C)C(=O)CC2CC2)Oc2ncc(C#CC3(O)CCCC3)cc2C1=O,.,.,.,.,.,6
CC(=O)c1ccc(NC(=O)CSC2=NS(=O)(=O)c3cc(Cl)ccc3N2)cc1,2,1,-1,-2,12*,-1
Cc1ccc(S(=O)(=O)N(C)C[C@@H]2OCCCC[C@@H](C)Oc3ccc(NC(=O)Nc4ccccc4)cc3C(=O)N([C@@H](C)CO)C[C@@H]2C)cc1,.,.,.,.,.,2
C[C@]12CCC(=O)C=C1CC[C@@H]1[C@@H]2[C@@H](O)C[C@@]2(C)[C@H]1CC[C@]2(O)C(=O)CO,-8,5,-4,-1,-1,5
O=C(Nc1cccc(NC(=O)c2cccs2)c1)c1ccc(Br)cc1,6,-5,-2,0,13*,8
CCOc1cc(/C=N/Nc2nc(N3CCCC3)nc(N3CCCC3)n2)ccc1O,-34,7,-5,-3,0,-3
CC(=O)NC1=NN(C(C)=O)C(C)(c2ccco2)S1 (centres undefined),0,0,-4,51*,-2,-3
C=CCN(C(=O)C1CC(=O)N(C2CCCC2)C1)c1nc(-c2ccc(S(C)(=O)=O)cc2)cs1 (centres undefined),10,9,-3,-20,-2,54*
Cc1[nH]n(-c2ncc(-c3ccccc3)s2)c(=O)c1C(c1ccc(Cl)cc1)C(C#N)C#N (centres undefined),6,8,-3,-2,12*,.
CCc1cc(CNC(=O)CCc2nnc(CCCc3ccccc3)o2)on1,12,-2,5,-5,-1,57*
CCC(=O)N[C@H]1CC[C@H](CC(=O)NCc2ccccc2F)O[C@H]1CO,.,.,.,.,.,-1
COc1ccc(NC(=O)N2CC[C@@H]3[C@@H](CO)N(C)c4ccc(-c5cccc(C(=O)N(C)C)c5)cc4[C@@H]32)cc1,.,.,.,.,.,8
CC(C)CN1C(=S)SC(C)(C)C1n1oc(=O)n(-c2ccccc2)c1=O (centres undefined),-8,-2,-1,-3,-4,-4
C[C@H]1CN([C@@H](C)CO)C(=O)c2cccc(NC(=O)c3ccc(-c4nccs4)cc3)c2O[C@@H]1CN(C)Cc1ccc(Cl)c(Cl)c1,.,.,.,.,.,0
COc1ccc(OC)c(C2C3=C(COC3=O)Nc3cc4c(cc32)OCO4)c1 (centres undefined),-13,9,0,72*,0,-4
Clc1ccccc1OCCCOc1cccc2cccnc12,-12,4,3,5,-1,55*
Cc1ccc(S(=O)(=O)Nc2ccc3c(c2)C(=O)N([C@@H](C)CO)C[C@H](C)[C@H](CN(C)C(=O)NC2CCCCC2)OCCCC[C@@H](C)O3)cc1,.,.,.,.,.,0
C(=N\Nc1nc2ccccc2s1)/c1ccccn1,.,.,-8,.,-2,.
SMILES,SKN-1 block,NadD inh,SMARCA2 activ,Vif imaging,GRIN3A LBD mod,esBAF inh
CCCNC(=O)Nc1ccc2c(c1)C(=O)N(C)[C@H]1CC[C@H](CC(=O)NC)O[C@H]1CO2,.,.,.,.,.,-3
Cc1cccc(C)c1NS(=O)(=O)c1ccc(-c2ccc(=O)[nH]n2)o1,-20,-1,-4,-4,-1,-5
Cc1ccc(S(=O)(=O)N2CCCCC2)cc1NC(=O)Nc1ccc(Cl)cc1Cl,0,26,-2,4,14*,.
CCCn1nc(NC(=O)CC)c2cc3cccc(C)c3nc21,-6,-4,-5,-12,12*,-6
COc1ccc(-c2nnc(OCc3ccccc3)c3ccccc23)cc1,-15,1,-3,-4,16*,4
O=C(C1CCOCC1)N1C[C@@H]2[C@H](c3ccccc31)[C@H](CO)N2Cc1ccccc1,.,.,.,.,.,4
COc1ccc2[nH]cc(CCNC(=S)NCCc3ccccc3)c2c1,-3,-3,0,0,26*,-5
CCNC(=O)[C@H]1[C@H](CO)[C@H]2Cn3c(ccc(-c4ccccc4F)c3=O)[C@@H]1N2C(=O)CC,.,.,.,.,.,3
O=C(CSc1ccc(F)cc1)Nc1ccc(C2SCCS2)cc1,-1,-2,4,.,1,45*
CCN1/C(=C/c2cc[n+](CCCS(=O)(=O)[O-])c3ccccc23)Sc2ccccc21,20,11,1,-3,1,.
CCOC(=O)CSc1nc2cc(C)cc(C)c2cc1C#N,-9,-8,-4,.,2,24
C[C@@H]1CN([C@H](C)CO)C(=O)Cc2cc(NC(=O)C3CCCCC3)ccc2O[C@@H]1CN(C)C,.,.,.,.,.,0
CCOC(=O)c1ccc2nc(NC(=O)c3ccco3)sc2c1,20,-10,2,.,16*,-35
COc1ccc(NC(=O)c2cc(S(=O)(=O)N3CCCCC3)c[nH]2)cc1Cl,15,0,-3,-11,25*,10
O=C(c1cc(-c2cccc(Cl)c2)on1)N1CCOCC1,-4,-1,2,8,3,44*
Cc1c(Cl)cccc1Nc1nc(N)nc(CSc2ncccn2)n1,-10,0,2,8,0,52*
C[C@@H]1CN([C@@H](C)CO)C(=O)c2cc(NS(=O)(=O)c3cccs3)ccc2O[C@@H]1CN(C)CC1CCCCC1,.,.,.,.,.,-7
O=C(NC1CCC1)[C@H]1[C@H](CO)[C@H]2Cn3c(ccc(-c4ccncc4)c3=O)[C@@H]1N2CC1CC1,.,.,.,.,.,4
C[C@@H]1CCCCO[C@H](CN(C)S(=O)(=O)c2ccc(F)cc2)[C@H](C)CN([C@H](C)CO)C(=O)c2cc(NC(=O)NC3CCCCC3)ccc2O1,.,.,.,.,.,9
C[C@H](CO)N1C[C@H](C)[C@H](CN(C)Cc2ccc(C(=O)O)cc2)Oc2ccc(NC(=O)Nc3cccc4ccccc34)cc2C1=O,.,.,.,.,.,0
CN(C)S(=O)(=O)c1cccc(NC(=O)/C=C/c2ccc(S(=O)(=O)N3CCOCC3)cc2)c1,10,-3,-5,-19,-1,-38
COc1cc2sc3cc(NCC[C@@H]4CCCN4C)ccc3c(=O)c2cc1OC,-2,22,7,4,-1,53*
COCCNC(=O)C(=O)NCC1OCCN1S(=O)(=O)c1ccc(C)cc1 (centres undefined),-2,-2,3,-4,14*,-5
